The source made the active and inactive calls. Calls come from the whole dose curve.
Each compound was assayed against Acetylcholinesterase (Homo sapiens) (UniProt P22303) (assay: Acetylcholinesterase (AChE) small molecule antagonists: enzyme-based qHTS assay (AID 1347397; note: nearly all actives have a fitted effect of over 55% in size)). Conditions: Potency: AChE enzyme activity inhibition; outcome: AChE enzyme activity inhibition; series mostly up to 115 µM; activity change, negative = inhibition: at the top concentration.
Acetylcholinesterase (Homo sapiens), sequence (P22303 whole entry, looked up): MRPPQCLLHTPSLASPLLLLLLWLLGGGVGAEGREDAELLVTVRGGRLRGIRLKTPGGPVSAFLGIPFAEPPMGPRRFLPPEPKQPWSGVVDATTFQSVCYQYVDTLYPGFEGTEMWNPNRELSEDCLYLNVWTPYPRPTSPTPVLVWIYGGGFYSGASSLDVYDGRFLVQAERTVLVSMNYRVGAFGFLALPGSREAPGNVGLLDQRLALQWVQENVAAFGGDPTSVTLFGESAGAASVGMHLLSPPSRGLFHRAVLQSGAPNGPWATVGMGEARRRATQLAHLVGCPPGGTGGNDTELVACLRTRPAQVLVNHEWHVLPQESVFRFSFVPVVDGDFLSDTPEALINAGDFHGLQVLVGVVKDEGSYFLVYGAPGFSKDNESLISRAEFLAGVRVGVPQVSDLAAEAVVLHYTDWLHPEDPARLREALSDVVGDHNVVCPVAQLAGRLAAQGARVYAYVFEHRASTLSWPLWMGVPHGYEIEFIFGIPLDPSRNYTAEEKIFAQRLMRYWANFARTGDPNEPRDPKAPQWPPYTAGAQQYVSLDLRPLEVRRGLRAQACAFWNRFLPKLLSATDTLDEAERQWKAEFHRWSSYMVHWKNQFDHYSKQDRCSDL
Excerpt: National Center for Advancing Translational Sciences [NCATS]
Division of Preclinical Innovation [DPI]
U.S. Environmental Protection Agency [EPA]
National Institutes of Environmental Health Sciences [NIEHS]
National Toxicology Program [NTP]
U.S. Food and Drug Administration [FDA]
Acetylcholinesterase (AChE) is the primary cholinesterase in the body that hydrolyzes a key neurotransmitter, acetylcholine. Inhibition of AChE activity can lead to neurotoxicity. The known inhibitors include organophosphorous pesticides (OP), chemical warfare agents, drugs, and various phytochemicals.
An enzyme-based assay with the recombinant human AChE and Amplite Colormetric acetylcholinesterase assay kit (AAT Bioquest, Sunnyvale, CA) was used to evaluate the chemicals in the Tox21 10K library that inhibit AChE activity. The assay uses 5, 5-dithiobis-(2-nitrobenzoic acid) (DTNB) to quantify the thiocholine produced from the hydrolysis of acetylthiocholine by AChE.
Tox21 Assay Protocol Summary:
For the enzyme-based AChE assay, recombinant human AChE (50 mU/mL) in 4 uL/well was dispensed into black, clear-bottom 1536-well plates using a Multidrop Combi dispenser (Thermo Scientific, MA). Then, 23 nL of compound or DMSO (vehicle control) was transferred into the assay plates by a Pintool Station (Wako Automation, CA). The plates were incubated for 30 min at room temperature, followed by the addition of 4 uL of colorimetric detection cocktail solution (DTNB, acetylthiocholine) into each well using a Flying Reagent Dispenser (Beckman Coulter, CA) and then 10 min incubation at room temperature.
In the case of `Cc1ccc(C2OC[C@@H]3OC(c4ccc(C)cc4)O[C@H]([C@H](O)CO)[C@@H]3O2)cc1` (stereo not given in full), the “activity change, negative = inhibition” value was -1.18% (inactive). For `C=CC1CC2C=CC1C2` (stereo not given), the “activity change, negative = inhibition” value was -0.407% (inactive). With `CC(C)=CCC/C(C)=C/C=N/O` the “activity change, negative = inhibition” value was -0.393% (inactive). `CNCCO` was tested, and the “activity change, negative = inhibition” value was -1.58% (inactive). For `C=COCC1CCC(COC=C)CC1` (stereo not given), the “activity change, negative = inhibition” value was -0.257% (inactive). For `OCCN1CCN(CCCN2c3ccccc3Sc3ccc(C(F)(F)F)cc32)CC1`, the “activity change, negative = inhibition” value was 1.51% [at 53 µM] (inactive). For `N#CC1(N)CCCCC1`, the “activity change, negative = inhibition” value was -1.94% (inactive). With `CCC(O)CO` (stereo not given) the “activity change, negative = inhibition” value was -0.681% (inactive). For `Nc1ccc2ccccc2c1S(=O)(=O)O`, the “activity change, negative = inhibition” value was -0.409% (inactive). In the case of `Cc1cc(=O)oc2cc(N(C)C)ccc12`, the “activity change, negative = inhibition” value was 5.07% (inactive). With `CCCCC/C=C/CC1CC(=O)OC1=O` (stereo not given) the “activity change, negative = inhibition” value was -0.212% (inactive). In the case of `COC(=O)Nc1nc2ccc(C(=O)c3ccccc3)cc2[nH]1`, the “activity change, negative = inhibition” value was -2.35% [at 53 µM] (inactive). With `CCOC(=O)C1CC(=O)C(=C(O)C2CC2)C(=O)C1` (stereo not given) the “activity change, negative = inhibition” value was 0% (inactive). For `C=CC(C)(O)CCCC(C)CCCC(C)CCCC(C)C` (stereo not given), the “activity change, negative = inhibition” value was -0.136% (inactive). With `Nc1ccn(C2CO[C@H](CO)O2)c(=O)n1` (stereo not given in full) the “activity change, negative = inhibition” value was 0% [at 53 µM] (inactive). `CC1CC(=O)CC(C)(C)C1` (stereo not given) was tested, and the “activity change, negative = inhibition” value was -1.27% (inactive). In the case of `COc1cccc(OC)c1C(=O)O`, the “activity change, negative = inhibition” value was 1.17% (inactive). With `CCN(CC)C(C)CN1c2ccccc2Sc2ccccc21` (stereo not given) the “activity change, negative = inhibition” value was 0.552% [at 53 µM] (inactive). For `C=C(C)C(=O)OCCC(F)(F)C(F)(F)C(F)(F)C(F)(F)C(F)(F)C(F)(F)F`, the “activity change, negative = inhibition” value was 0.412% (inactive). In the case of `O=C1CCCN1CCO`, the “activity change, negative = inhibition” value was 0.369% (inactive). `Cc1nc(N)nc(N)c1-c1ccc(Cl)c(Cl)c1` was tested, and the “activity change, negative = inhibition” value was -2.03% [at 53 µM] (inactive). With `CCN(C(=O)N(CC)c1ccccc1)c1ccccc1` the “activity change, negative = inhibition” value was -0.403% (inactive). In the case of `O=C(O)/C=C/c1ccc(O)c(O)c1`, the “activity change, negative = inhibition” value was 0.125% (inactive). In the case of `CN1CCN(C(=O)C2CCCCC2)CC1`, the “activity change, negative = inhibition” value was -0.343% [at 53 µM] (inactive). With `C[C@H]1NCc2cc(-c3ccc4c(=O)c(C(=O)O)cn(C5CC5)c4c3OC(F)F)ccc21` the outcome was “inactive”. In the case of `CC[C@H]1O[C@]2(CC[C@@H]1C)C[C@@H]1C[C@@H](C/C=C(\C)C[C@@H](C)/C=C/C=C3\CO[C@@H]4[C@H](O)C(C)=C[C@@H](C(=O)O1)[C@]34O)O2`, the “activity change, negative = inhibition” value was 1.41% (inactive). For `CCCCCCCCCCCCCCCC(=O)OC/C=C(C)/C=C/C=C(C)/C=C/C1=C(C)CCCC1(C)C`, the “activity change, negative = inhibition” value was -1.25% (inactive). In the case of `CC(=O)c1ccc2c(c1)N(CCCN1CCC(CCO)CC1)c1ccccc1S2`, the “activity change, negative = inhibition” value was -19.8% [at 53 µM] (inactive). With `O=C1c2ccccc2C(=O)c2c(Cl)cccc21` the “activity change, negative = inhibition” value was 1.08% [at 53 µM] (inactive). For `C=CC(=O)O`, the “activity change, negative = inhibition” value was 1.21% [at 53 µM] (inactive). `COc1ccc(/C=C/C(=O)c2ccc(OC)cc2OC)cc1` was tested, and the “activity change, negative = inhibition” value was -0.957% [at 53 µM] (inactive). With `CCCCCN=C(N)N/N=C/c1c[nH]c2ccc(OC)cc12` the “activity change, negative = inhibition” value was -7.94% [at 53 µM] (inactive). For `Cc1ccccc1C#N`, the “activity change, negative = inhibition” value was 0.273% (inactive). In the case of `CN=C(NC#N)NCCSCc1csc(N=C(N)N)n1`, the “activity change, negative = inhibition” value was 1.48% [at 53 µM] (inactive). `CC(C)[N+](C)(C)CC(O)COc1cccc2ccccc12` (stereo not given) was tested, and the “activity change, negative = inhibition” value was 0.27% [at 53 µM] (inactive). In the case of `CCOC(=N)CC(=O)OCC`, the “activity change, negative = inhibition” value was -0.0083% (inactive). For `CC[N+](C)(CC)CCOC(=O)C1c2ccccc2Oc2ccccc21`, the “activity change, negative = inhibition” value was 0.451% [at 53 µM] (inactive). `COc1ccccc1N1CCN(CC(O)COc2cc(OC)c(OC)c(OC)c2)CC1` (stereo not given) was tested, and the “activity change, negative = inhibition” value was 0.26% [at 53 µM] (inactive). `CCCCOC(=O)C(C)CC` (stereo not given) was tested, and the “activity change, negative = inhibition” value was 1.12% (inactive). In the case of `O=Cc1ccc(F)cc1`, the “activity change, negative = inhibition” value was -0.516% (inactive).

Source: PubChem BioAssay (Tox21)
% is set by controls: 0 for no effect and ±100 for the full control effect.
